# The source made the active and inactive calls.
# Columns and labels:
# [1] = tested on: Plasmodium falciparum Sir2 (PF13_0152, Sir2A); assay: Plasmodium falciparum Sir2A binding compounds – biochemical, small-molecule microarray, 635 nm fluorescence, primary screen (AID 1098); conditions: fluorescence 635 nm, higher = more signal;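 note: score merges spot fluorescence intensity with its signal-to-noise ratio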
# [2] = probe aDKK1 binding to arrayed compounds – biochemical, biotinylated probe, 635/667 nm fluorescence, primary screen (AID 1099); conditions: small-molecule microarray, higher = more signal;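 note: score merges 667nm spot fluorescence with signal to noise across triplicate slides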
# [3] = probe aCHRDL2 binding to arrayed compounds – biochemical, biotinylated probe, 635/667 nm fluorescence, primary screen (AID 1100); conditions: small-molecule microarray, higher = more signal
# [4] = change in splice reporter luminescence, either direction, cell-based, HEK293, spliceosome inhibition project, primary screen (AID 1101); conditions: HEK293 splicing luciferase reporter, 24 h, higher = more signal, called active from +8 up or from −8 down;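 note: HEK293 cells carrying a splicing-competent luciferase reporter gene; test concentration not given here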
# [5] = target: Fibroblast growth factor 10 (Homo sapiens) (UniProt O15520); assay: compounds binding fibroblast growth factor 10 – biochemical, small-molecule microarray, 635 nm fluorescence, primary screen (AID 1102); conditions: FGF10 binding, fluorescence 635 nm, higher = more signal
# [6] = tested on: glycogen synthase kinase-3 (GSK3A per assay name; protocol says GSK3B); assay: compounds binding glycogen synthase kinase-3 – biochemical, small-molecule microarray, 635 nm fluorescence, GSK3A, primary screen (AID 1103); conditions: fluorescence 635 nm, higher = more signal; note: the record names both GSK3A and GSK3B
# [7] = target: Epidermal growth factor receptor (Homo sapiens) (UniProt P00533); assay: compounds binding epidermal growth factor receptor – biochemical, small-molecule microarray, 635 nm fluorescence, primary screen (AID 1104); conditions: EGFR binding, higher = more signal;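 note: score merges 667 nm emission intensity with spot signal to noise over triplicate slides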
# [8] = target: Follistatin-related protein 3 (Homo sapiens) (UniProt O95633); assay: compounds binding follistatin-related protein 3 – biochemical, small-molecule microarray, 635 nm fluorescence, primary screen (AID 1105); conditions: FSTL3 binding, higher = more signal;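 note: score merges emission near 667 nm and signal to noise per printed spot across three slides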
# [9] = target: Dickkopf-related protein 1 (Homo sapiens) (UniProt O94907); assay: small molecules binding DKK1 protein – biochemical, small-molecule microarray, 635 nm fluorescence scan, primary screen (AID 1106); conditions: higher = more signal;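 note: score merges emission near 667 nm with signal to noise over three replicate slides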
# [10] = tested on: Inhibin beta A chain (activin A); assay: small molecules binding activin A – biochemical, small-molecule microarray, 635 nm fluorescence scan, primary screen (AID 1107); conditions: INHBA, higher = more signal;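 note: mouse activin A protein probed at 4.33 µg/mL on printed slides; score merges bound-protein fluorescence near 667 nm with spot signal-to-noise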
# [11] = tested on: Human papillomavirus type 1a protein E7 (residues 44-93); assay: small molecules binding HPV E7 44-93 – biochemical, small-molecule microarray, residues 44-93, 635 nm fluorescence, primary screen (AID 1108); conditions: fluorescence 635 nm, higher = more signal;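 note: E7 fragment applied at 1 µg/mL in TBST for 1 h at 4 C; score combines spot fluorescence with its signal to noise ratio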
# [12] = hepatitis C replication reporter changes, two-sided – Huh7 cells, luciferase reporter, HCV replication inhibitor project, primary screen (AID 1109); conditions: Huh7 HCV replicon luciferase reporter, 48 h; higher = more signal;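 note: huh7 hepatoma cells harbouring a luciferase neomycin HCV replicon reporter; luciferase luminescence as measure of HCV replicon replication; test concentration not given here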
# [13] = target: Left-right determination factor 2 (Homo sapiens) (UniProt O00292); assay: small molecules binding LEFTY2 protein – biochemical, small-molecule microarray, 635 nm fluorescence scan, primary screen (AID 1110); conditions: higher = more signal
# [14] = target: Calmodulin-1 (Homo sapiens) (UniProt P0DP23); assay: small molecules binding calmodulin-1 with EGTA – biochemical, small-molecule microarray, Cy5-labelled CALM1, profiling panel (AID 1111); conditions: Cy5-CALM1 binding fluorescence, higher = more signal;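 note: labelled calmodulin applied in Tris saline Tween buffer holding calcium plus EGTA and DTT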
# [15] = target: Calmodulin-1 (Homo sapiens) (UniProt P0DP23); assay: small molecules binding Ca-loaded calmodulin-1 – biochemical, small-molecule microarray, Cy5-labelled CALM1, plus calcium, artefact control for SMM control-protein annotation, profiling panel (AID 1112); conditions: Cy5-CALM1 binding fluorescence, higher = more signal;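 note: score merges spot fluorescence with signal to noise from triplicate slides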
# [16] = probe aWnt5a binding to arrayed compounds – biochemical, biotinylated probe, 635/667 nm fluorescence, primary screen (AID 1113); conditions: small-molecule microarray, higher = more signal;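 note: score merges 667 nm fluorescence intensity with signal-to-noise per printed feature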
# [17] = probe aShh binding to arrayed compounds – biochemical, biotinylated probe, 635/667 nm fluorescence, primary screen (AID 1114); conditions: small-molecule microarray, higher = more signal;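 note: probe is biotin-labelled aShh protein from a stem cell growth factor screen; measures binding of labelled protein to compounds printed on the slide; score merges feature fluorescence at 667 nm with signal-to-noise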
# [18] = probe aNog binding to arrayed compounds – biochemical, biotinylated probe, 635/667 nm fluorescence, primary screen (AID 1115); conditions: small-molecule microarray, higher = more signal;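 note: probe is biotinylated aNog protein used at 0.15 µg/mL for 1 h at 4 C; z-score combines 667 nm fluorescence of each spot with its signal to noise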
# [19] = target: Torsin-1A-interacting protein 1 (Homo sapiens) (UniProt Q5JTV8); assay: compound microarray binding of lysate hLAP1 – cell lysate, small-molecule microarray, COS7 lysate, 635/667 nm fluorescence, primary screen (AID 1116); conditions: 635 nm fluorescence, higher = more signal
# [20] = target: Alpha-bungarotoxin (Bungarus multicinctus) (UniProt P60615); assay: compounds binding labelled alpha-BTX control protein – biochemical, small-molecule microarray, Alexa647 label, 635/667 nm fluorescence, artefact control for SMM control protein annotation, profiling panel (AID 1117); conditions: alpha-BTX-A647 binding fluorescence, higher = more signal
# Chain of Alpha-bungarotoxin (Bungarus multicinctus) (P60615 whole entry, looked up): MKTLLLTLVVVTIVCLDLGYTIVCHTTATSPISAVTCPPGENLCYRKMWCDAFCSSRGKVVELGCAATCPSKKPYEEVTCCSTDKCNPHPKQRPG
# Chain of Left-right determination factor 2 (Homo sapiens) (O00292 whole entry, looked up): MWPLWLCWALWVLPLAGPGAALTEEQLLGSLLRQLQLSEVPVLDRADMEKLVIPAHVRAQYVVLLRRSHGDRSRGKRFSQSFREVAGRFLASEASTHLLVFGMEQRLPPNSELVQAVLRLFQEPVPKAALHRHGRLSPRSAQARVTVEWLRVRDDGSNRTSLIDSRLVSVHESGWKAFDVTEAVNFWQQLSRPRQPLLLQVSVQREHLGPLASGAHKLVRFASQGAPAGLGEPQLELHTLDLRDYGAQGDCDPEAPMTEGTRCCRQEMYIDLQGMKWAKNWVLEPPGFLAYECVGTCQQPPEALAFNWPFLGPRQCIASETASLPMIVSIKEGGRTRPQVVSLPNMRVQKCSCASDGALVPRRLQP
# Chain of Epidermal growth factor receptor (Homo sapiens) (P00533 whole entry, looked up): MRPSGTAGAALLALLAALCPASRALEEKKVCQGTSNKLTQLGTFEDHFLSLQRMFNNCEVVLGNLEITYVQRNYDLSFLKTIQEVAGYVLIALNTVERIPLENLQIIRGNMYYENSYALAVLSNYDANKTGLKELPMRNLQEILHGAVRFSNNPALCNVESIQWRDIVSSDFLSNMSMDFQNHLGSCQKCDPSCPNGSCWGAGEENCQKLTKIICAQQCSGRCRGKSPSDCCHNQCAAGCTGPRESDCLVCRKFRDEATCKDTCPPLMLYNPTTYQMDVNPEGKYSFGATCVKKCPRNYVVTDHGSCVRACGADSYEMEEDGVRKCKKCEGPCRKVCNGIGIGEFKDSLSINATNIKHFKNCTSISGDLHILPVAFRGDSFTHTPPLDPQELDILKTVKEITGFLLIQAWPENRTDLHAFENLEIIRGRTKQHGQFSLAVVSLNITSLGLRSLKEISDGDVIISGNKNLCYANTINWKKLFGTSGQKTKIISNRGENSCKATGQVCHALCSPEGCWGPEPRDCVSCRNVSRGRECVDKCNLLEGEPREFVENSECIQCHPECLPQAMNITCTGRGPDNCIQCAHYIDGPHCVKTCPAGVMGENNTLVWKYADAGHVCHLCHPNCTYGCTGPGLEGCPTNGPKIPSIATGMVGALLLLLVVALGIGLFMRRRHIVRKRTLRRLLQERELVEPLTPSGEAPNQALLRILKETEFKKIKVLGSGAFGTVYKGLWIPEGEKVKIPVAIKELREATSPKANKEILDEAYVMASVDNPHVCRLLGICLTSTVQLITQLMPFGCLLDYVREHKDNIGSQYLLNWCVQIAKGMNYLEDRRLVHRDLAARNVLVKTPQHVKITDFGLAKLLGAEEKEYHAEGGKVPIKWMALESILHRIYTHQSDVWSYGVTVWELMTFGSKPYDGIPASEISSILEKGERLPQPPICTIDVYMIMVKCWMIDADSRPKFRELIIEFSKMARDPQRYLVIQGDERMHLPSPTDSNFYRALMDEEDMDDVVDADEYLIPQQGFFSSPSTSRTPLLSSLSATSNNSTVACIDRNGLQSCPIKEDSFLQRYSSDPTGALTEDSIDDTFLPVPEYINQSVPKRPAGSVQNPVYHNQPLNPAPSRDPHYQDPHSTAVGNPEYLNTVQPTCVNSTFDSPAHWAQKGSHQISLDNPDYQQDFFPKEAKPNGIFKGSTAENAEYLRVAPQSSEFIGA
# Chain of Follistatin-related protein 3 (Homo sapiens) (O95633 whole entry, looked up): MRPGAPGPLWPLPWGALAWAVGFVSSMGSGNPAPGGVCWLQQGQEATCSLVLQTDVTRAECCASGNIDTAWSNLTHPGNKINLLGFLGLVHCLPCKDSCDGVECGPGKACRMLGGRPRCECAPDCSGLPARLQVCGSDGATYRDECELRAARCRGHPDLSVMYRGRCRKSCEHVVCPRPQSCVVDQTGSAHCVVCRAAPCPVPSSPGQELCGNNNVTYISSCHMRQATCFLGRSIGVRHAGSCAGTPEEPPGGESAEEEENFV
# Chain of Torsin-1A-interacting protein 1 (Homo sapiens) (Q5JTV8 whole entry, looked up): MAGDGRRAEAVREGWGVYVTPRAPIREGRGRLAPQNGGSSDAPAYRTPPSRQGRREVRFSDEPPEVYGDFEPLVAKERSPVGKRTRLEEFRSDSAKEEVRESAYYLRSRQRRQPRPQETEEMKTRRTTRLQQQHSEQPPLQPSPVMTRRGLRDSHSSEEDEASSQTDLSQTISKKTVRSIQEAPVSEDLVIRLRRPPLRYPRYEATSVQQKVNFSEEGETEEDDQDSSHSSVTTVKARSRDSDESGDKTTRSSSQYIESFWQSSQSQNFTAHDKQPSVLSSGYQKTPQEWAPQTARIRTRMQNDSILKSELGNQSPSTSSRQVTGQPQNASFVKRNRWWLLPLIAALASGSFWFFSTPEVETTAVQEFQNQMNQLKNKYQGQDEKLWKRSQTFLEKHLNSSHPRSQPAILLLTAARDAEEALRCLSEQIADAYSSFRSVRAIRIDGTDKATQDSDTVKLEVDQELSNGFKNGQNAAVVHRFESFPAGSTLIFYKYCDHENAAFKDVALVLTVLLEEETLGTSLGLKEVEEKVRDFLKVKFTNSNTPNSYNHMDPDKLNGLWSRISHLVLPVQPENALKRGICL
# Chain of Dickkopf-related protein 1 (Homo sapiens) (O94907 whole entry, looked up): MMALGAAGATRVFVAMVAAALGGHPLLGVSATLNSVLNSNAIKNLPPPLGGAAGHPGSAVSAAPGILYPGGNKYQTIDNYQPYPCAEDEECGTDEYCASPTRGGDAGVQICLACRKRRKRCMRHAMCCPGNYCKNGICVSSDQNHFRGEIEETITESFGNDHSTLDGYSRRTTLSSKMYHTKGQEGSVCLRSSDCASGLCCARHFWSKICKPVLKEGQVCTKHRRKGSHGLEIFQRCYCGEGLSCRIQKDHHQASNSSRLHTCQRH
# Chain of Fibroblast growth factor 10 (Homo sapiens) (O15520 whole entry, looked up): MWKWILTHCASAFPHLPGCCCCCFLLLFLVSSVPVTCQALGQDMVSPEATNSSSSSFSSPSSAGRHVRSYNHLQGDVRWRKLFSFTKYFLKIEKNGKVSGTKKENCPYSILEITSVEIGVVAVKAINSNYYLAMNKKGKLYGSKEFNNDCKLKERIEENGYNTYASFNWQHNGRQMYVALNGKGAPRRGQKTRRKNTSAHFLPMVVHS
SMILES,composite z-score [1],composite z-score [2],composite z-score [3],z-score [4],composite z-score [5],composite z-score [6],composite z-score [7],composite z-score [8],composite z-score [9],composite z-score [10],composite z-score [11],z-score [12],composite z-score [13],composite z-score [14],composite z-score [15],composite z-score [16],composite z-score [17],composite z-score [18],composite z-score [19],composite z-score [20]
CC(=O)O[C@H]1C2=CO[C@H](C)[C@H]3[C@H]4C5=C([C@H](O)[C@H]6O[C@H]6C5=O)[C@H](OC4C)[C@@]23C(=O)[C@@H]2O[C@@H]21 (stereo not given in full),1.74,-0.238,-0.647,-4.6 (inactive),0.916,-0.0987,-0.121,0.0068,0.538,0.528,-0.361,-4.68,0.384,-0.935,-0.994,0.0108,0.0804,0.262,0.963,-1.03
COC(=O)CC=C[C@@H](C)[C@@H](C=NOC[C@H]1O[C@H](c2ccccc2)C=C[C@@H]1Oc1ccc(OC)cc1)NS(=O)(=O)c1ccc(C)cc1,-0.611,0.0033,0.674,0.00198 (inactive),-0.858,-1.78,-0.873,-1.2,-0.462,0.797,-1.1,-0.787,-0.233,-1.07,-0.467,-0.147,-0.112,-0.181,-0.306,-0.183
COC(=O)[C@H]1O[C@@H](c2c(OC)c(OC)c(C)c(OC)c2OC)[C@H](C)[C@@H](O)[C@H]1C,0.209,0.138,0.112,-0.187 (inactive),0.798,0.824,0.0132,0.89,0.743,-0.311,1.08,0.155,0.685,-0.112,-0.421,-0.157,-0.0769,0.0947,0.407,0.101
CC(CCN1CCCCc2nc(C)c(C)cc21)=NO[C@H](C)c1cn([C@H](CO)Cc2ccccc2)nn1,0.79,-0.0963,-0.65,0.339 (inactive),0.383,-0.393,0.773,1.25,0.885,1.15,0.0596,-1.13,0.708,-0.418,-0.763,0.103,0.163,-0.208,0.488,-0.276
